G9a block – blocks human histone lysine methyltransferase G9a; hit rate 8.8% among 350,000; Potency, µM (series often up to 102 µM), most hits filed as inhibitors; G9a H3K9 monomethylation, AlphaScreen, 2 h; also: nearly all actives have a fitted effect of over 75% in size
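Readings reflect AlphaScreen signal from monomethyl-H3K9 antibody detection. HMT at 20 nM; substrate b-H3K9 500 nM; cofactor SAM 20 uM; 2 h RT reaction; compounds tested as titrations in qHTS with 15 min preincubation.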
L3MBTL1 block – inhibitors of human L3MBTL1; hit rate 0.66% among 230,000; AID 485360; Q9Y468; Potency, µM (top dose mostly 57.1 µM), most hits filed as inhibitors; AlphaScreen L3MBTL1–H3K9me1 peptide binding; also: nearly all actives have a fitted effect of over 60% in size
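First, the protein-peptide complex forms for 30 min at room temperature (L3MBTL1 50 nM, biotinylated H3K9me1 peptide 75 nM). Next, compounds are pin-transferred and incubated 30 min. Finally, AlphaScreen beads are added and read after 30 min.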
JMJD2A Tudor – JMJD2A Tudor domain (human) inhibition; O75164; AlphaScreen JMJD2A-Tudor / H3K4me3 peptide binding; Potency, µM (titrated, usually from 114 µM), usual class: inhibitors; hit rate 4.4% among 390,000; AID 504339; also: nearly all actives have a fitted effect of over 50% in size
Target sequence (O75164 whole entry, looked up, the tested form may be a part): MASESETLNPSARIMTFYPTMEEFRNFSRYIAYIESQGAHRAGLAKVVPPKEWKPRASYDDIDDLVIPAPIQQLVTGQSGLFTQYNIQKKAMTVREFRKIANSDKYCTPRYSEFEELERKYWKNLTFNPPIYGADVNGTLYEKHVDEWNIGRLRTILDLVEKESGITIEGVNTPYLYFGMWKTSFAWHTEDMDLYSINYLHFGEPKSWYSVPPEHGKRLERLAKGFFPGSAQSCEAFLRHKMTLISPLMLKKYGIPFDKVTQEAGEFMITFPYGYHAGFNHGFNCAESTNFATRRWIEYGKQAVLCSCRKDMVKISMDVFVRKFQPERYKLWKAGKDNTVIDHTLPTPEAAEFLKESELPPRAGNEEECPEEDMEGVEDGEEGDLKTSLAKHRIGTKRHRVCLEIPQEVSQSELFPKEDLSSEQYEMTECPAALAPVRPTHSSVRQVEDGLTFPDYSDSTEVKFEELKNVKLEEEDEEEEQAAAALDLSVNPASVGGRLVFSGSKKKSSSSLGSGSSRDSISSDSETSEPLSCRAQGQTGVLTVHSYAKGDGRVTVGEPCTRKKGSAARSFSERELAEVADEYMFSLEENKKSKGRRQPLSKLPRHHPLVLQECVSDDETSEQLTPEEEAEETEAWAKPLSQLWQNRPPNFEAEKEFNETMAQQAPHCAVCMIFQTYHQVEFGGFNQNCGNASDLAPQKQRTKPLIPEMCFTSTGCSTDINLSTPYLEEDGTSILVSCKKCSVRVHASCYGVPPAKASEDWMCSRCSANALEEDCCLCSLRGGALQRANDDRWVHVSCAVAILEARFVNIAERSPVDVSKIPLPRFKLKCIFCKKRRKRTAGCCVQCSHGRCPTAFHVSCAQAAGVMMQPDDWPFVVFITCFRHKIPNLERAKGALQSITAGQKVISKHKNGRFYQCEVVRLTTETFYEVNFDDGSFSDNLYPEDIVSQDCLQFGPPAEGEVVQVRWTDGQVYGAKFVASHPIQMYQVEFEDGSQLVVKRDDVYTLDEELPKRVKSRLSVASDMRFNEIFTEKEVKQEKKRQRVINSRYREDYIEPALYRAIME
Sfp PPTase inh – inhibitors of Bacillus subtilis Sfp phosphopantetheinyl transferase | Q9F4F7 | Biochemical Sfp PPTase activity, qHTS | Potency, µM, actives largely listed as inhibitors | hit rate 3.5% among 310,000;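 also: the enzyme is Sfp with the accession as filed and its product quenches rhodamine fluorescence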
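Step 1, compound plus 15 nM Sfp-PPTase, 15 min, room temperature. Step 2, add rhodamine-CoA (5 uM) and BHQ-2-YbbR (12.5 uM). Step 3, read 525/598 nm fluorescence at 0 and 30 min.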
HP1b chromo inh – HP1-beta chromodomain-methylated histone interaction inhibition. Potency, µM (top dose mostly 114 µM), most hits filed as inhibitors. AlphaScreen HP1-beta / biotin-H3K9me3 peptide binding. hit rate 0.56% among 390,000; also: nearly all actives have a fitted effect of over 70% in size
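AlphaScreen: HP1-beta (50 nM) preformed 30 min with biotin-H3(1-18)K9me3 peptide (50 nM) in PBS pH 7.4, 0.01% Tween-20. Compound added for 30 min at RT, then streptavidin donor/nickel chelate acceptor beads (10 ug/mL) for 30 min.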
BAZ2B block – inhibitors of human BAZ2B bromodomain; Q9UIF8; AlphaScreen BAZ2B-H3K14Ac peptide displacement; Potency, µM (doses to about 114 µM), usual class: inhibitors; hit rate 4.4% among 360,000; also: nearly all actives have a fitted effect of over 60% in size
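Compounds, titrated to a top concentration of 110 uM, were incubated 30 min at room temperature with preformed BAZ2B/acetyl-K14 H3 peptide complex (50 nM each). Proximity signal was measured by AlphaScreen after 20 min with beads.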
Large screens that a line does not name were inactive. A selection: hits, their analogues and other compounds. The true share with any hit is near 12%. Calls follow the shape of the dose curve; as a rule, active = well fitted curve in the direction sought with a large enough effect; inconclusive = small, poorly fitted or top-dose-only effect, or another doubt; inactive = no such curve, though single readings can be large; an effect the other way counts as inactive or inconclusive.

CCCn1c(O)c(C=Nc2ccccc2)sc1=S	none
COc1ccc(-c2noc(CN3CCCC(OCc4ccccn4)C3)n2)cc1 (stereo unspecified)	G9a block 50.1µM
CCOC(=O)N1CCN(c2cc(N(C)CCO)c([N+](=O)[O-])c3nonc23)CC1	G9a block inconclusive (no result: L3MBTL1 block)
O=C(CSc1ccccn1)Nc1ccc2c(c1)C(=O)c1ccccc1C2=O	G9a block inconclusive, JMJD2A Tudor 50µM, BAZ2B block 50µM
O=C(Nc1ccccc1)OCCc1ccccn1	none (no result: G9a block, L3MBTL1 block, Sfp PPTase inh, BAZ2B block)
COc1ccc(CCNC2CC(C)N(C)CC2C)cc1OC (stereo unspecified)	G9a block 45µM
O=C(COc1ccccc1Cl)Nc1ccc(N2CCN(C(=O)c3ccccc3)CC2)cc1	JMJD2A Tudor inconclusive, BAZ2B block inconclusive (no result: G9a block, L3MBTL1 block)
Cc1ccc(-c2csc3ncn(-n4c(C)ccc4C)c(=O)c23)o1	G9a block 10µM, JMJD2A Tudor inconclusive, BAZ2B block inconclusive
CCCCCCCn1c2c(c(=N)c3c1CCC3)CCCC2	G9a block 45µM, BAZ2B block inconclusive
CNc1cc2c(Nc3cccc(Br)c3)ncnc2cn1	none (no result: G9a block, L3MBTL1 block, JMJD2A Tudor, HP1b chromo inh, BAZ2B block)
CCn1c2c(c(=O)n3ncc(C(=O)Nc4ccc(F)cc4Cl)c13)CN(Cc1ccc(OC)cc1)CC2	G9a block inconclusive (no result: L3MBTL1 block, Sfp PPTase inh)
COc1ccc(C(C)=O)cc1CN1C(=O)NC(c2ccccc2)(c2ccccc2)C1=O	none (no result: L3MBTL1 block)
CCOc1cc(/C=N/N=C(N)N)ccc1OCc1ccc(Cl)cc1	G9a block inconclusive, JMJD2A Tudor inconclusive, Sfp PPTase inh 20µM, BAZ2B block inconclusive
Cc1cccc(Nc2ncc3c(n2)CC(c2ccco2)CC3=O)c1 (stereo unspecified)	none
COc1ccc(C(=O)NC(=S)N2CCN(c3ccc([N+](=O)[O-])cc3)CC2)cc1	none
COc1ccc(NCC(=O)N/N=C/C(C)c2ccccc2)cc1 (stereo unspecified)	G9a block 28µM, JMJD2A Tudor inconclusive, BAZ2B block inconclusive
O=C(CSc1ncc(-c2ccccc2)n1C1CCCC1)N1CCc2ccccc21	G9a block 32µM, BAZ2B block inconclusive
Cc1nnc(C)n1/N=C/C=C/c1ccccc1	none
S=c1[nH]nc(-c2cc(-c3ccccc3)n[nH]2)n1/N=C/C=C/c1ccco1	G9a block 1.8µM, L3MBTL1 block inconclusive, JMJD2A Tudor inconclusive, Sfp PPTase inh 16µM, HP1b chromo inh inconclusive, BAZ2B block inconclusive
COc1cc(OC)c2ccc(=O)oc2c1C(CC(=O)N1CCN(c2ccccc2)CC1)c1ccc2c(c1)OCO2 (stereo unspecified)	JMJD2A Tudor 39.8µM, BAZ2B block 39.8µM (no result: L3MBTL1 block)
CCn1c(SCC(=O)c2ccc(CNC(C)=O)o2)nnc1-c1cccs1	G9a block 18µM, JMJD2A Tudor inconclusive, Sfp PPTase inh 50µM
CCOc1cccc(/C(O)=C2/C(=O)C(=O)N(CCOC)C2c2ccco2)c1 (stereo unspecified)	G9a block inconclusive, JMJD2A Tudor 79µM, Sfp PPTase inh inconclusive (no result: L3MBTL1 block)
O=C1CCCN1CCC1CCN(C2CC(=O)N(c3ccc(F)cc3)C2=O)CC1 (stereo unspecified)	G9a block 14.1µM (no result: L3MBTL1 block)
CCOC(=O)CCCn1nc(C)n2c(cc3sccc32)c1=O	none
CCCOP(=O)(c1ccc(N(C)C)cc1)C(O)c1ccc(Br)cc1 (stereo unspecified)	none (no result: L3MBTL1 block)
COc1cccc(/C(O)=C2/C(=O)C(=O)N(Cc3ccco3)C2c2ccncc2)c1 (stereo unspecified)	G9a block 28µM, JMJD2A Tudor inconclusive, BAZ2B block inconclusive
COc1cccc(C(=O)NCCNC(=O)c2ccc(C)nc2)c1	none (no result: L3MBTL1 block)
COc1ccc(N(C(=O)c2snc(C(N)=O)c2N)C(C(=O)NC2CCCC2)c2cc(OC)ccc2OC)cc1 (stereo unspecified)	none (no result: L3MBTL1 block)
COc1ccc(N2CC(C(=O)Nc3nc4ccc(S(C)(=O)=O)cc4s3)CC2=O)cc1 (stereo unspecified)	G9a block 28µM, Sfp PPTase inh inconclusive, BAZ2B block inconclusive (no result: L3MBTL1 block)
CC(=O)N1CCN(c2ccc(NC(=O)/C=C/c3ccccc3)cc2)CC1	none
COC(=O)c1ccccc1NC(=O)Cn1cnc2ccc(S(=O)(=O)N3CCC(C)CC3)cc2c1=O	G9a block inconclusive, Sfp PPTase inh 89µM
Cc1occc1-c1nnc(SCC(=O)c2ccc(F)cc2)n1Cc1ccco1	G9a block 10µM, Sfp PPTase inh inconclusive, BAZ2B block 50µM
NS(=O)(=O)c1ccc(N/N=C/c2ccc(O)c(O)c2O)c([N+](=O)[O-])c1	L3MBTL1 block 2.8µM, JMJD2A Tudor 8.9µM, Sfp PPTase inh 4µM, HP1b chromo inh 13µM, BAZ2B block 35µM (no result: G9a block)
Cc1ccc(-c2nc3ncccn3c2Nc2ccc3c(c2)OCCO3)o1	G9a block inconclusive, JMJD2A Tudor inconclusive, Sfp PPTase inh 44.7µM, BAZ2B block inconclusive (no result: L3MBTL1 block)
O=C(Nc1ncccc1O)c1ccc(NS(=O)(=O)c2ccc3[nH]c(=O)[nH]c3c2)cc1	G9a block 70.8µM, BAZ2B block 79.4µM (no result: Sfp PPTase inh)
Cc1c(-c2csc(N)n2)cnn1C	G9a block inconclusive
O=C(NCC(c1ccco1)N1CCN(c2ccccc2)CC1)c1cccs1 (stereo unspecified)	G9a block inconclusive (no result: Sfp PPTase inh)
COc1cc(NC2=Nc3cccc4cccc2c34)cc(OC)c1OC	G9a block 50µM, JMJD2A Tudor inconclusive, HP1b chromo inh inconclusive, BAZ2B block 50µM
CCOc1ccc(/C(O)=C2/C(=O)C(=O)N(CC3CCCO3)C2c2ccco2)cc1 (stereo unspecified)	G9a block inconclusive, L3MBTL1 block inconclusive, JMJD2A Tudor 79µM
Nc1ccc(S(=O)(=O)N2CCN(S(=O)(=O)c3c(F)cccc3F)CC2)cc1	JMJD2A Tudor 89µM (no result: G9a block, L3MBTL1 block, Sfp PPTase inh, HP1b chromo inh, BAZ2B block)
CCOc1ccc(-c2c(C)nn3c(C)c(C(=O)NCc4cccc(OC)c4)cnc23)cc1OCC	none (no result: L3MBTL1 block, Sfp PPTase inh)
CC(C)(OC(=O)c1ccc(F)cc1)c1cc2ccccc2c(=O)o1	none (no result: Sfp PPTase inh)
O=C(CSc1nc2ccccc2c(=O)n1Cc1ccco1)c1ccc(F)cc1	Sfp PPTase inh 32µM
CCOc1cc(C(=S)N2CCOCC2)cc(Br)c1OS(=O)(=O)c1ccccc1	G9a block 28µM, Sfp PPTase inh 79µM
CCOc1ccc(C(=O)CSc2nnc(C3CC3)n2C)cc1	G9a block inconclusive, Sfp PPTase inh inconclusive
O=C1C2CCCN2C(=O)N1CCCN1CCN(c2cccc(Br)c2)CC1 (stereo unspecified)	none (no result: G9a block)
O=C1/C(=C/c2cccnc2)SC(=S)N1CC1CCCO1 (stereo unspecified)	none
O=C(/C=C/c1ccc(F)cc1)Nc1cccc(S(=O)(=O)N2CCOCC2)c1	none (no result: G9a block, Sfp PPTase inh, BAZ2B block)
Oc1ccc2ccccc2c1C=NNc1ccccn1	none (no result: G9a block, L3MBTL1 block, Sfp PPTase inh, BAZ2B block)

Screening results (PubChem)
